Results as given in the supplement of paper PMC12632987.

Target: GABARAPL2, P60520
Assay: median log2 fold change of GCK-ALFA target abundance (FLAG IP / Myc IP barcode read proportion) (log2 ratio); each designed protein is fused to an ALFA-tag nanobody in HEK293 cells to bring the named protein to FLAG-tagged glucokinase (GCK); Myc marks an untargeted standard; higher = target protein stabilised (more abundant)
Details: target protein: 3xFLAG-MCP-GCK-ALFA reporter; HEK293 landing pad (RPLP)
Outline: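 Binders fused to an ALFA nanobody were recombined as a library into HEK293 landing-pad cells, which were induced with 2 μg mL^−1 doxycycline and then transfected to express a FLAG-tagged target and a Myc-tagged standard. After 48 h, circular RNA barcodes recovered by anti-FLAG and anti-Myc immunoprecipitation of lysates were reverse transcribed, amplified and sequenced. Each binder's target abundance is the median log2 ratio of FLAG to Myc barcode read proportions, from barcodes present at ≥10^−7 in both replicates, binders carrying ≥3 barcodes per replicate, a 10^−6 pseudocount and pooled replicates.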

GABARAPL2, P60520, sequence (P60520 whole entry, the tested form may be a part): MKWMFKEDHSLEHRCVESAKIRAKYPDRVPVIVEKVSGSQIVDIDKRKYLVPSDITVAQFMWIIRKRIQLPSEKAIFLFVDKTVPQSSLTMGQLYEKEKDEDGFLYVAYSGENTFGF

Row | Binder | median log2 fold change
1 | GBRAPL2_64_7409 (protein) PKVHLAIAYEVEEREEDGKKVLVLDATVYVIKDGEITELEAKVVAEQLSETTWLVKLELKKPDGSVIKREEVVEAPWEDVETEMLELVDEAAREAVEEEE | -0.0236
2 | GBRAPL2_63_7407 (protein) MTVRKVLEALLEHAILDLDTAERLEEALENETDEEELFETLVEAILDIRPELTPEEAREVAEKLVELAKQSEELLKEAVRALTTLSKEEFLAYLDELVAK | 0.0216
3 | GBRAPL2_93_7422 (protein) MKVKVTIIRLVNGEVVEEEEREVTVEEAKKLIEELLKEAVANGERVIIEIYDKDTGWTFGDYVENEEQAEKALKRAKEILDDLEKEGKEVEITITIEKKT | 0.15
4 | GBRAPL2_83_7411 (protein) MKIELDVELTVVIKGDEEEVEKIEDMMVETARELRKLGAAAVVATKEEDGVYTFVLDVLYVGDEEGAKKVIELLKESAEKIKKEFPEAKVTVKVVEKKVL | -0.364
5 | GBRAPL2_85_7419 (protein) MEKVTIVARSLAEAVDMAVDVVEALEPEGEIEVDLIVLVPSSELEAALAALPAAAAELKARLQELARRHPGLVVRAEVEIFDSDTREFHPDVRRFTVRDE | 0.0842
6 | GBRAPL2_63_7406 (protein) SAVRRVLEALLRHAILDLDTAELLDEALETETDEEALYETLVEAILRIRPELTPEEAREVADKLIALAEQSEALLAEAVRDLTTLSKEEFLARLDALVAE | -0.0969
7 | GBRAPL2_83_7413 (protein) MTVRLALELTVTLEGDEEEKEALLDMMVETADELRKLGAAAVVAIEEEDGVLTIVLDVLVVGNKEQVEKVKKKLEEAAKEIKEKFPNAKVEVKVLEEEEL | -0.417
8 | GBRAPL2_83_7410 (protein) MEVLLELELTVTYKGNEEDKEKILDMLLEAQDKLRELGATAVVAEKLENGVYTFSLYAIYRGPREGAEKVRKTLEEFAEKIKKEFPEAKVEVKVLEEREL | -0.0517
9 | GBRAPL2_83_7417 (protein) VKKLKVITHDIEIKSENITEEEALDMAGDVAAELRKHGIKTVVGVERENGVVKVELESIMEDNEEKEKLVHEEVEKLVEELKKKGAEVKVETEEEIVEVE | 0.0338
10 | GBRAPL2_83_7415 (protein) VERTVLITTEITVRHPDLTEEEALDLAGDVAARLREHGVKTVVGVEERDGVVHIVLESLTPDDPALRAAIDEEVDALVAELRARGAEVEVRREEEVVDVP | -0.00519
11 | GBRAPL2_85_7421 (protein) TEKVTIVAHTLEEVVDMSVDVLEALEPKGTVEIEGIVAVPSSELEKALKELPKAAEELKKRLEELAKKRPGLTINAEIRIFNLDTKEFHPKVEKFTVKNE | 0.266
12 | GBRAPL2_83_7418 (protein) VKTIRVITYDIEIKSENITEEEALDMAGDVAEELRKKGVKTVVGVEEENGVVHVTLEAIHEDDEELRKLIDEEVEKLVKELEAKGAEVKVKVEEELEEIE | 0.388
13 | GBRAPL2_83_7416 (protein) MKKRVLITHEIEVKSEKVTKEEALDLAGDVAERLREKGIAAVVSVEEEDGVILVEIEALLEDSEEKIKIVEEEVEKLVKRLEELGAEVKLKTEREEEIVP | 0.184
14 | GBRAPL2_64_7408 (protein) AKVHLAIAYEFKESTENGKKVLKLEATVYVIEDGEITELEAEVTATQLSETTWEVKLVLRQPDGSVLERTEVVTVPYEDVETEMLDLILEAAREAVAARR | 0.118
15 | GBRAPL2_85_7420 (protein) MEKITIVARTLEEAVEMAVDVVEALDPKGEIEVELIVLVPSSELEKAIAELPKAAEELKKKFQELAKKHPGLKINAEIEIFDSDTREFHPDVKKFTVEDK | 0.19
16 | GBRAPL2_83_7414 (protein) TTIELDLLLEVKLKGDEEEKEELLDLMVEAADRLRELGASAAVAIKEENGVLEVEVHVIAVGDEELVKKVEEKLKEAAEEIKKKFPKAEVKVEVLERKEL | 0.119
